# Rows were chosen to be rich in hits. Some 9.3% of all compounds tested hit in one or more screens of this group.
# Rab9 promoter act: qHTS Assay for Rab9 Promoter Activators | Huh7 Rab9 promoter-luciferase reporter, luminescence, 24 h | Potency, µM (highest dose often 9.22 µM), inactives show top-dose activation, negative = inhibition, most hits filed as activators | 320,000 compounds, 2.8% hits; further: % of control where 0% means no effect; nearly all actives have a fitted effect of over 60% in size
#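 Rab9 promoter-driven luciferase in stably transfected Huh7 cells; 1500 cells/well rested 2 h, exposed to compound in DMSO for 24 h at 37 °C, 5% CO2. Luminescence read 10 min after adding luciferase reagent at ambient temperature.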
# NPC1 prom act: qHTS Assay for NPC1 Promoter Activators | Huh7 NPC1 promoter luciferase reporter, 24 h | Potency, µM (highest dose often 9.22 µM), for inactives: at the top dose activation, hits mostly activators | 320,000 compounds, 2.4% hits; further: % of control where 0% means no effect; nearly all actives have a fitted effect of over 60% in size
#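 Luminescence from an NPC1 promoter-driven luciferase reporter in stably transfected Huh7 cells was measured after 24 h compound treatment at 37 °C, followed by 10 min ambient incubation with luciferase detection reagent.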
# ELG1 genotoxic: qHTS screen for small molecules that induce genotoxicity in human embryonic kidney (HEK293T) cells expressing luciferase-tagged ELG1. HEK293T ELG1-luciferase reporter, luminescence, 16 h. Potency, µM (top dose mostly 46 µM), without a hit: at the highest dose activity change, positive = activation, hits mostly activators. 330,000 compounds, 1.3% hits; further: % of control where 0% means no effect; nearly all actives have a fitted effect of over 60% in size
#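 Quantitative HTS format in 1536-well plates. HEK293T ELG1-luciferase reporter cells receive test compound and are incubated 16 hr at 37 °C, 5% CO2; ONE-Glo added, 30 min room temperature, then luminescence read.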
# ELG1 DNA repair: qHTS screen for small molecules that inhibit ELG1-dependent DNA repair in human embryonic kidney (HEK293T) cells expressing luciferase-tagged ELG1; HEK293T ELG1-luciferase reporter, luminescence, 16 h; DNA damage induced by 5-fluorouridine; Potency, µM (titrated, usually from 46.1 µM), without a hit: top-dose activity change, negative = inhibition, actives largely listed as inhibitors; 330,000 compounds, 2.3% hits; AID 504467, 2011; further: on the % scale 0 is the no-effect control and ±100 the full control effect; nearly all actives have a fitted effect of over 55% in size
#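 Step one: seed 2,000 cells per well. Step two: pin-transfer compound or DMSO alongside 5-fluorouridine. Step three: incubate 16 hr, 37 °C, 5% CO2. Step four: add ONE-Glo, wait 30 min, read luminescence.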
# FLuc counter: qHTS profiling assay for firefly luciferase inhibitor/activator using purifed enzyme and Km concentrations of substrates (counterscreen for miR-21 project); 360,000 compounds, 6.9% hits; Potency, µM (highest dose often 57.5 µM), inactives show at the top dose activity change, negative = inhibition, hits mostly inhibitors; purified FLuc, Km substrates, luminescence inhibition;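 further: plate controls were vehicle for no effect and reference inhibitor for full effect; nearly all actives have a fitted effect of over 55% in size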
# Target sequence (P08659 whole entry, looked up): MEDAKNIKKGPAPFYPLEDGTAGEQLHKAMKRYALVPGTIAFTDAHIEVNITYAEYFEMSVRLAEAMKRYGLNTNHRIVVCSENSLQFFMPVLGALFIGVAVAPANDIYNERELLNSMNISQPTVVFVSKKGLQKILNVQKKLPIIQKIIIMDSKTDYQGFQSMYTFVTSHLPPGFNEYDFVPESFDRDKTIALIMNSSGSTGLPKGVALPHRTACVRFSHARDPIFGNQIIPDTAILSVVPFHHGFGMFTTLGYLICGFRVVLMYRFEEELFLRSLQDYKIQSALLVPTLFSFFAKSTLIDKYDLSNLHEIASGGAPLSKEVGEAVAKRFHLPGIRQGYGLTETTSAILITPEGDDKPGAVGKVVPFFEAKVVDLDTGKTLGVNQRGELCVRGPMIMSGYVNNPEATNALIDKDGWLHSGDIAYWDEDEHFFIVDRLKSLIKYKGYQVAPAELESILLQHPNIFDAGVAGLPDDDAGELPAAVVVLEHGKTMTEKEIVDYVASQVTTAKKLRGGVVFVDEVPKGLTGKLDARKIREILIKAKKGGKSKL
#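 Purified P. pyralis luciferase, 10 nM final, with Km-level 10 uM D-luciferin and 10 uM ATP in 50 mM Tris acetate pH 7.5, 10 mM Mg acetate, 0.01% Tween-20, 0.05% BSA; 6-point qHTS titration about 60 µM downward; luminescence read.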
# SMN2 splice enh: qHTS Assay for Enhancers of SMN2 Splice Variant Expression; HEK293 SMN2-luciferase splicing reporter, luminescence, 30-36 h; Potency, µM (highest dose often 46.1 µM), inactives show at the highest dose activity change, positive = activation, actives largely listed as activators; 210,000 compounds, 2.8% hits; AID 1458, 2008; further: % of control where 0% means no effect; nearly all actives have a fitted effect of over 55% in size
#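 qHTS luciferase splicing reporter: luminescence rises when SMN2 exon 7 is included in transfected HEK293 cells. Compound exposure lasted 30-36 h at 37C, with 4.5 mM final sodium butyrate as control, followed by a ONE-Glo read.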
# An asterisk follows results filed as active; ? = inconclusive; nt = no result shown; [ ] = remark or other dose. The call rests on the fitted dose curve; in most records, active means well fitted curve in the direction sought with a large enough effect; inconclusive means small, poorly fitted or top-dose-only effect, or another doubt; inactive means no such curve, though single readings can be large; an effect the other way counts as inactive or inconclusive. Potency means the concentration at half of the fitted maximal effect.
SMILES,Rab9 promoter act,NPC1 prom act,ELG1 genotoxic,ELG1 DNA repair,FLuc counter,SMN2 splice enh
CCN(Cc1ccccc1)S(=O)(=O)c1ccc(C(=O)N2CCN(c3nc4ccccc4s3)CC2)cc1,-24%,-13%,-8%,12µM*,-7%,-68%
COCCn1c(C)cc(/C=N/NC(=O)c2cc3ccccc3cc2O)c1C,16%,-3%,1%,24%,15µM*,nt
O=C(Nc1nccs1)c1ccc(COc2ccccc2)o1,4.5µM*,2.5µM*,?,?,?,nt
O=C(NCCc1ccccc1)c1ccc2c(c1)OCO2,?,?,?,?,0.54µM*,nt
O=C(OCC(=O)N1CCc2ccccc21)c1cccnc1,-7%,0%,4%,5%,?,nt
CC(C)Oc1ccccc1NC(=O)CSc1nccn1C,0%,2%,1%,15%,-1%,-9%
Cc1ccc2nc(Cl)c(/C=N/Nc3ccc(C(=O)O)cc3)cc2c1,0.45µM*,0.32µM*,?,?,0.067µM*,nt
c1ccc(-c2cn3c(n2)-c2ccccc2C3)cc1,0.56µM*,3.2µM*,?,?,0.43µM*,0.5µM*
CC(C)(C)C1CCC(OC(=O)c2cncc(Br)c2)CC1 (stereo unspecified),1.8µM*,?,?,1%,7.6µM*,-38%
O=c1oc2ccccc2cc1-c1cn2cc(Cc3ccc(F)cc3)sc2n1,nt,nt,nt,nt,3%,16%
O=C(Nc1nc2c(F)cc(F)cc2s1)c1ccc2c(c1)OCCO2,0.32µM*,0.79µM*,nt,nt,0.6µM*,nt
CCn1cc(/C=N/O)c(C)n1,13%,-4%,-1%,0%,5%[2.3 µM],?
COc1cccc(NC(=O)Cn2c(=O)n(-c3ccccc3)c(=O)c3ccc(C(=O)NCc4ccc5c(c4)OCO5)cc32)c1,nt,nt,nt,nt,-1%,12%
COc1ccc(C(=O)OCC(=O)Nc2ccc(OC)c(S(=O)(=O)N3CCCCC3)c2)cc1[N+](=O)[O-],-2%,-8%,0%,-2%,-3%,nt
COc1cccc2c(Cl)c(CC=C(Cl)Cl)c(C)nc12,-9%,-2%,-7%,-1%,-12%,nt
Cn1c(=O)c2ncn(CC(=O)Nc3cccc(-c4nc5ccccc5s4)c3)c2n(C)c1=O,?,3.2µM*,3%,?,3.8µM*,-20%
O=C(NCCc1ccc(Cl)cc1)c1ccc2nc(Cc3ccccc3)oc2c1,nt,nt,nt,nt,-2%,nt
O=C(N/N=C/c1ccc(Cl)cc1Cl)c1n[nH]c2c1CCCC2,14%,0%,?,?,?,14µM*
O=C(Nc1cccn(Cc2c(Cl)cccc2Cl)c1=O)c1c(Cl)cccc1Cl,1%,-2%,-6%,-19%,6%,-33%
COC(=O)/C(=C1/Oc2cc(C)oc(=O)c2S1)C(F)(F)F,-3%,-14%,-8%,?,-2%,-133%
Cc1cc(N2CCOCC2)ccc1/C=C\[N+](=O)[O-],12%,-7%,-21%,?,24µM*,?
CCNC(=S)NNC(=O)c1cc(-c2cccc(OCC)c2)nc2ccccc12,17%,12%,?,?,1.3µM*,16%
CC1Oc2ccccc2C=C1/C=N/NC(=O)c1ccccc1 (stereo unspecified),2.5µM*,?,?,?,6µM*,14µM*
Cc1cccc(NC2=C(NCCO)C(=O)c3ccccc3C2=O)c1,11%,12%,-1%,13%,-19%,-19%
Cc1ccc(S(=O)(=O)N(CC(=O)NCC2CCCO2)Cc2ccc(F)cc2)cc1 (stereo unspecified),-2%,-1%,-10%,0%,3%,nt
SMILES,Rab9 promoter act,NPC1 prom act,ELG1 genotoxic,ELG1 DNA repair,FLuc counter,SMN2 splice enh
COc1ccc(-c2nc(C#N)c(N3CCc4ccccc4C3)o2)cc1OC,-8%,-6%,-1%,?,-14%,-18%
Cc1ccc(-c2cc(C(=O)N3CCCc4ccccc43)c3ccccc3n2)cc1,1%,9%,?,?,3.4µM*,-17%
N#C/C(=C\c1ccncc1)c1nc2ccccc2c(=O)[nH]1,-2%,3%,3%,-8%,?,13%
CN(C)c1ccc(-c2ccc3c(=O)c4ccccc4n(C)c3c2)cn1,2.2µM*,2.5µM*,16µM*,?,4.8µM*,nt
CCCc1ccc(-c2ccc(C(=O)Oc3ccc(Br)cc3)cc2)nc1,nt,nt,nt,nt,-4%,4%
COC(=O)c1ccc(N=NNc2ccccc2)cc1,1.3µM*,1.4µM*,?,?,3.8µM*,8.9µM*
Cc1cccc(NC(=O)c2cc(-c3cc(C)c(C)cc3O)n[nH]2)c1,0.56µM*,0.89µM*,?,?,?,nt
Cc1cc2c(n1-c1ccc(C(=O)O)cc1)CCCCC2,-6%,-1%,2%,?,-4%,nt
Cc1cc(C(=O)CSc2nc(N)cc(=O)[nH]2)c(C)n1CC1CCCO1 (stereo unspecified),nt,nt,-3%,-16%,nt,nt
CC(=O)Nc1ccc(C(=O)OCCc2ccccc2)cc1,18%,17%,?,?,12µM*,nt
C=CCSc1nc2c(cnn2-c2ccccc2)c(=O)n1N,1.4µM*,1.4µM*,?,?,8.5µM*,nt
CCc1cc(C(=O)N2CCCC(N3CCN(c4cccc(C(F)(F)F)c4)CC3)C2)n(C)n1 (stereo unspecified),-22%,-16%,-11%,-21%,-1%,nt
Oc1ccc(/C=N/N=C(c2ccccc2)c2ccccc2)c(O)c1O,-3%,-9%,-4%,-17%,?,7%
CC(=O)c1sc(Nc2nc3ccc(F)cc3s2)nc1C,1.8µM*,2.8µM*,3%,?,3.4µM*,13µM*
